MITF inh = inhibitors of human MITF | AlphaScreen MITF homodimerization, bead proximity signal | inhibition, % at 2.6 µM | hit rate 0.91% among 650,000; in the data active = inhibition above about 50%;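 also: 0% = vehicle wells with protein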
TEAD-YAP inh = TEAD-YAP interaction inhibition; AID 1259422; inhibition, % at 9.12 µM; HEK-TIYL cells, TEAD-Gal4/YAP UAS-luciferase luminescence; hit rate 1.4% among 640,000; in the data active = inhibition above about 32%;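 also: 0% = median of test compound wells and 100% = reference inhibitor wells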
GPR151 activ = activators of human GPR151 | AID 1508602 | hit rate 1% among 650,000 | activation, % at 11.2 µM | Q8TDV0 | PathHunter beta-arrestin GPR151 cells, luminescence; in the data active = activation above about 4.9%;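 also: 0% = median of compound wells and 100% = cells with positive control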
FBW7 act = activators of human E3 ligase FBW7; normalized activity (activation), % at 26.1 µM; AID 1259310; AlphaScreen FBW7–phospho-cyclin E peptide binding, activator screen; Q969H0; hit rate 0.13% among 650,000; in the data active = normalized activity above about 1.9%;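 also: purified mutant Fbw7 with reduced substrate affinity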
The depositor's hits bear a star; . = no result given; ! = not confirmed by another sample. Rows were chosen to be rich in hits. Some 3.4% of all compounds tested hit in one or more screens of this group.

SMILES	MITF inh	TEAD-YAP inh	GPR151 activ	FBW7 act
C=CCN1C(=O)C(C)(C)COc2cc(NC(=O)c3ccccc3Br)ccc21	16	10	0	0
CCOC(=O)COn1c(=O)c(=O)n(OCc2ccccc2)c2ccccc21	0	4	-1	0
CCCCCOc1ccccc1/C=C1/C(=O)ON=C1c1ccccc1	62*	-6	-1	0
CC(=O)Nc1cccc(-c2cnc3c(N4CCOCC4)nccn23)c1	11	79*	-1	-1
N#Cc1cc(-c2ccccc2)nc(N2CCCCCC2)n1	2	4	1	0
Cn1nc(CC(=O)Nc2ccc3c(c2)OCCO3)c2ccccc2c1=O	-6	50*	-1	0
Cc1nc(NCC2COc3ccccc3O2)c2c(C)c(C)sc2n1 (centres undefined)	-12	47*	3	0
Cn1nc(CC(=O)Nc2cccc(C(F)(F)F)c2)c2ccccc2c1=O	1	42*	3	0
O=C(c1ccc(Cn2c(SCc3cc(=O)n4ccccc4n3)nc3cc4c(cc3c2=O)OCO4)cc1)N1CCN(c2ccccc2)CC1	5	-18	2	0
O=C1OCC2=C1C(c1ccc(F)cc1)c1cc3c(cc1N2)OCCO3 (centres undefined)	-2	53*	0	0
COc1ccc(CN2C[C@@H]3C[C@@H](c4cccc5nonc45)N4CCC[C@@]34C2=O)cc1	11	-1	0	0
Cc1n[nH]c(C)c1CCC(=O)NCc1c(C)ncc2c1CCN(C(=O)c1ccsc1)C2	8	8	0	0
CN=c1scc(-c2ccccc2Br)n1/N=C/c1ccco1	22	2	-2	0
c1ccc(OCCNc2ncnc3nc(-c4ccc(N5CCOCC5)nc4)[nH]c23)cc1	-3	-19	-1	11*
Cc1cncc2cccc(NC3CCCN(C(=O)C(O)c4ccc(F)cc4)C3)c12 (centres undefined)	13	45*	0	0
COc1ccccc1-n1c(SCC(=O)Nc2nc(C)cs2)nnc1-c1ccccn1	-3	23	-1	0
Cc1cc(C)c[n+](C(C)C(=O)c2ccc(-c3ccccc3)cc2)c1 (centres undefined)	4	72*	1	0
COc1ccc([N+](=O)[O-])cc1N1C(=O)c2nccnc2C1=O	7	7	0	0
O=C(Cc1cnc2ncnn2c1)N1CCc2c([nH]c3ccccc23)C1c1ccccn1 (centres undefined)	10	35*	-1	0
Clc1ccc(-c2cn3c4ccccc4nc3n2CCCNC2CCCCC2)cc1	-17	-13	3	3.1*
CC(=O)N(C1=C(N2CCN(C)CC2)C(=O)c2ccccc2C1=O)c1cccc(F)c1	-2	88*	-2	0
COc1ccc(C[C@@H](N)c2nc3ccc(-c4cn[nH]c4)cc3c(=O)[nH]2)cc1	24	53*	0	0
Cc1ccc(C(=O)COC(=O)CCC(=O)N(c2ccccc2)c2ccccc2)cc1	2	-4	0	0
COc1nc(-c2ccc(Cl)cc2)nc2ccccc12	8	-6	-1	0
COc1ccc(N2C(=O)NC3CC2(C)Oc2c(OC)cccc23)cc1 (centres undefined)	4	10	0	0
SMILES	MITF inh	TEAD-YAP inh	GPR151 activ	FBW7 act
O=C(NCc1cccc(Cl)c1)c1ccc2c(=O)n(-c3cccc(C(F)(F)F)c3)c(=S)[nH]c2c1	-11	1	1	0
COc1ccc(-c2coc3cc(O)cc(O)c3c2=O)cc1	-5	37*!	0	0
CC(=O)NC1=NC(=O)/C(=C/c2cc(C)n(-c3cccc(C(=O)O)c3)c2C)S1	75*	18	1	-1
Oc1ccc(/C=N/NC(=S)Nc2cccnc2)c(O)c1O	84*	-6	-1	-1
COc1ccc(-n2ncc3c(Nc4cc(Cl)ccc4OC)ncnc32)cc1	33	41*	1	0
CC(=O)Nc1cccc(-c2cnc3c(N4CCN(C)CC4)nccn23)c1	13	-68	1	-1
CCC(CO)Nc1ccc2ncc(-c3ccc(C(C)=O)s3)n2n1 (centres undefined)	19	47*	-1	0
CC(Sc1nnc(N)s1)C(=O)N1N=C(c2ccc(Cl)cc2)CC1c1ccco1 (centres undefined)	-3	4	1	0
C=CCNC(=O)c1cc(-c2cccc(O)c2)on1	2	34*	-2	0
Fc1cccc(CN2CCC(N3CCCCC3)CC2)c1	-8	4	-1	0

Assay outcomes as filed in PubChem.
